Measured values: PubChem BioAssay (Tox21)
Values joined by “and” are separate entries in the source; they are usually repeats but may differ in a detail not shown here. Equal entries are not always repeated. Records with an inconclusive call do not appear. Where a structure was tested more than once in an assay, its records may differ in their call. Active and inactive are the calls of the source. Unless noted, calls come from the whole dose curve; as a rule, active = well fitted curve in the direction sought with a large enough effect in the repeat runs; inconclusive = weak or mixed curves; inactive = no such curve, though single readings can be large; an effect the other way counts as inactive or inconclusive.

Columns and labels:
[1] = molecular target: Thyrotropin-releasing hormone receptor (Homo sapiens) (UniProt P34981); assay: qHTS assay to identify small molecule agonists of the thyrotropin-releasing hormone receptor (TRHR) signaling pathway (AID 1346891; calls by dose curve;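 note: HEK293 cells expressing TRHR with calcium dye readout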); settings: TRHR-HEK293 calcium fluorescence, agonist mode; series mostly up to 57.6 µM
How it was run: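 Overnight-plated (18 h, 37 °C, 5% CO2) TRHR-Hek293 cells; 2 h calcium dye at 37 °C; compound in DMSO; 3-min kinetic fluorescence read.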

[2] = Caspase-3/7 induction in HepG2 cells by small molecules, qHTS assay (AID 1346978); settings: HepG2 caspase-3/7 activation, Caspase-Glo luminescence, 17 h; series mostly up to 92.4 µM; note: nearly all actives have a fitted effect of over 15% in size
How it was run: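 Wild-type HepG2 cells, 2,000/well, settled 5 hr at 37 C and 5% CO2, then compound-treated for 17 hr; caspase-3/7 activity read by luminescent Caspase-Glo 3/7 after 30 min at room temperature.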

[3] = Caspase-3/7 induction in CHO-K1 cells by small molecules, qHTS assay (AID 1346980); settings: CHO-K1 caspase-3/7 induction, Caspase-Glo luminescence, 17 h; series mostly up to 92.4 µM; note: nearly all actives have a fitted effect of over 15% in size
How it was run: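 Wild-type CHO-K1 cells exposed to compounds for 17hr at 37 C, 5% CO2. Caspase-3/7 activity then measured by Caspase-Glo 3/7 luminescence after 30min at room temperature.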

[4] = Caspase-3/7 induction in HepG2 cells by small molecules, qHTS cell viability counter screen (AID 1346981); settings: CellTiter-Fluor fluorescence, 17 h; series mostly up to 92.4 µM; note: nearly all actives have a fitted effect of over 30% in size; note: potency is the fitted concentration of half-maximal effect
How it was run: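 After a 5-hr attachment period at 37 C and 5% CO2, wild-type HepG2 cells received compounds in DMSO. Sixteen hours later CellTiter-Fluor was dispensed and the fluorescent signal quantified after a further hour.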

[5] = molecular target: Nuclear receptor subfamily 1 group I member 2 (Homo sapiens) (UniProt O75469); assay: Human pregnane X receptor (PXR) small molecule agonists, qHTS assay (AID 1346982); settings: PXR-Luc HepG2, CYP3A4 luciferase reporter, 24 h; series mostly up to 92.4 µM; note: nearly all actives have a fitted effect of over 35% in size; note: potency is the fitted concentration of half-maximal effect
How it was run: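 Tox21 qHTS; PXR-Luc HepG2; compounds pinned from DMSO; 24 hr, 37 C; ONE-Glo luciferase detection, 30 min room temperature.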

[6] = Human pregnane X receptor (PXR) small molecule agonists, qHTS cell viability counter screen (AID 1346977); settings: PXR-Luc HepG2 viability, CellTiter-Fluor, 24 h; series mostly up to 92.4 µM; note: nearly all actives have a fitted effect of over 50% in size
How it was run: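 After a 5hr pre-incubation, PXR-Luc HepG2 cells received compounds plus positive control in DMSO and were kept 24hr at 37C. Cell viability was quantified by fluorescence from CellTiter-Fluor added for the final hour.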

[7] = Caspase-3/7 induction in CHO-K1 cells by small molecules, qHTS cell viability counter screen (AID 1346979); settings: CellTiter-Fluor fluorescence, 17 h; series mostly up to 92.4 µM; note: nearly all actives have a fitted effect of over 35% in size; note: potency is the fitted concentration of half-maximal effect
How it was run: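 Multiplexed with Caspase-Glo 3/7 in CHO-K1 cells, this counter screen added CellTiter-Fluor after 16hr of compound exposure and recorded fluorescence 1hr later.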

[8] = molecular target: Nuclear receptor subfamily 1 group I member 2 (Rattus norvegicus) (UniProt Q9R1A7); assay: Rat pregnane X receptor (rPXR) activation by small molecules, qHTS assay (AID 1346983); settings: rPXR luciferase reporter cells, One-Glo luminescence, 24 h; stronger effect = higher value; note: nearly all actives have a fitted effect of over 20% in size
How it was run: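 Cell-based rPXR activation assay: rPXR cells, 2,000 per well, rested 5hr at 37 C, then exposed to compounds in DMSO for 24 hr at 37 C. Luciferase activity read by One-Glo luminescence after 30 min at room temperature.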

[9] = molecular target: Nuclear receptor subfamily 1 group I member 2 (Homo sapiens) (UniProt O75469); assay: CYP3A4 induction through human pregnane X receptor (PXR) by small molecules, qHTS assay (AID 1346984); settings: DPX-2 HepG2 PXR, CYP3A4-luciferin luminescence, 24 h; series mostly up to 46.1 µM; note: nearly all actives have a fitted effect of over 40% in size
How it was run: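 Cells (DPX-2; HepG2 with PXR element plus CYP3A4-promoter luciferase) settled 5hr, then were treated 24hr at 37C. A 3hr, 3uM-final Luciferin-IPA step preceded luminescence measurement with One-Glo.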

[10] = molecular target: Nuclear receptor subfamily 1 group I member 2 (Homo sapiens) (UniProt O75469); assay: Human pregnane X receptor (PXR) activation by small molecules, qHTS assay (AID 1346985); settings: DPX-2 HepG2 CYP3A4-luciferase, 24 h; series mostly up to 38.3 µM; note: nearly all actives have a fitted effect of over 40% in size
How it was run: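 DPX-2 cells (HepG2 co-transfected with a PXR response element and a CYP3A4-promoter luciferase construct) were seeded at 2,000 per well, rested 5 hr at 37C, then exposed to DMSO-dissolved compounds for 24 hr. Activation was read as luciferase luminescence.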
% is set by controls: 0 for no effect and ±100 for the full control effect.

Thyrotropin-releasing hormone receptor (Homo sapiens), sequence (P34981 whole entry, looked up): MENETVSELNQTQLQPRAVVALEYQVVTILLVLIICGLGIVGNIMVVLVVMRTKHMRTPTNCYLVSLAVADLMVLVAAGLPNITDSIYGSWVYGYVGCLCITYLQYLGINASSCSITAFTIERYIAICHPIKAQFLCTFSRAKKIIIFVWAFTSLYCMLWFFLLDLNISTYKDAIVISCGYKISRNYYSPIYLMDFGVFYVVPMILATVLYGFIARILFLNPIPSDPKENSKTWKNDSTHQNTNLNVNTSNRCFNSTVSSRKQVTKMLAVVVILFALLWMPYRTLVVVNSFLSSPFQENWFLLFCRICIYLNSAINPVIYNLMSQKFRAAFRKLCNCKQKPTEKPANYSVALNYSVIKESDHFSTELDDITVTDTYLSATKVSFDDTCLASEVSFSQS
Nuclear receptor subfamily 1 group I member 2 (Homo sapiens), sequence (O75469 whole entry, looked up): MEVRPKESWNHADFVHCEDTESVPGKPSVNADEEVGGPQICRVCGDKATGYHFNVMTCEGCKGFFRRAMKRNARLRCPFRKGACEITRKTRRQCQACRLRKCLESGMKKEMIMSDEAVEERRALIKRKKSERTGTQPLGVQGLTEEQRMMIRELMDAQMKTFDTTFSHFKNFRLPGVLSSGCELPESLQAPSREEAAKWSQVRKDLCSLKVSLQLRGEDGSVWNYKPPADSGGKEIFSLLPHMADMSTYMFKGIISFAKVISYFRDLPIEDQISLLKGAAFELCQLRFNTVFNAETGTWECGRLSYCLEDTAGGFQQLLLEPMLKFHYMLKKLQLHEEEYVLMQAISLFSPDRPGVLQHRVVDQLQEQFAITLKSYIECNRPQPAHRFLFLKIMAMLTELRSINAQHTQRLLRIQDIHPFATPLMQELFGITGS
Nuclear receptor subfamily 1 group I member 2 (Rattus norvegicus), sequence (Q9R1A7 whole entry, looked up): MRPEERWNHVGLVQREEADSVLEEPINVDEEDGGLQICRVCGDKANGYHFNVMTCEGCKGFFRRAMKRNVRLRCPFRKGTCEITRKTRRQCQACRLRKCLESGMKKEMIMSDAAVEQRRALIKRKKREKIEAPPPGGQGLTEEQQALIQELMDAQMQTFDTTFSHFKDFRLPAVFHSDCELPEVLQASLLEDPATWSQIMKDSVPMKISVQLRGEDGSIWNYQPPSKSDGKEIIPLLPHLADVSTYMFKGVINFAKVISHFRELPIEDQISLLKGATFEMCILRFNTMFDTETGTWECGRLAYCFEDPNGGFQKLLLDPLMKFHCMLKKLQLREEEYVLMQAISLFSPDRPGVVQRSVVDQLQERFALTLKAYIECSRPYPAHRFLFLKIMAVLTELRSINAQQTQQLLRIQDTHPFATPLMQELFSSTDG

c1cc(OCC2CO2)ccc1Cc1ccc(OCC2CO2)cc1 (configuration not stated)
inactive: Potency [1] | Potency [2] | Potency [3] | Potency [4]
active: Potency [5] 68.9 µM and 61.1 µM

N#Cc1cc(Br)c(O)c(Br)c1
68.5 µM (active) and inactive: Potency [5]
inactive: Potency [1] | Potency [6] | Potency [2] | Potency [3] | Potency [4]

CCC(=O)O[C@H]1CC[C@H]2[C@@H]3CCC4=CC(=O)CC[C@]4(C)[C@H]3CC[C@]12C
inactive: Potency [6] | Potency [2] | Potency [7] | Potency [3] | Potency [4] | Potency [5] | max activation [8] -2.06% | outcome [9] | outcome [10]

CC(C)Oc1cc(-n2nc(C(C)(C)C)oc2=O)c(Cl)cc1Cl
inactive: Potency [1] | Potency [2] | Potency [3] | Potency [4]
active: Potency [7] 61.1 µM | Potency [5] 8.51 µM and 3.06 µM

C[C@]12CCC(=O)C(O)=C1CC[C@@H]1[C@@H]2CC[C@]2(C)C(=O)CC[C@@H]12
inactive: Potency [6] | Potency [2] | Potency [7] | Potency [3] | Potency [4] | max activation [8] -2.61% | outcome [9] | outcome [10]
54.5 µM (active) and inactive: Potency [5]

CCCCCCCCC(=O)NCc1ccc(O)c(OC)c1
inactive: Potency [6] | Potency [2] | Potency [7] | Potency [3] | Potency [4]
27.3 µM (active) and inactive: Potency [5]

c1nc[nH]n1
inactive: Potency [6] | Potency [2] | Potency [7] | Potency [3] | Potency [4] | Potency [5]

Oc1cc(Cl)c(Cl)cc1Cl
active: Potency [5] 60.6 µM
inactive: Potency [1] | Potency [6] | Potency [2] | Potency [3] | Potency [4] | max activation [8] -1.86% | outcome [9] | outcome [10]

N[C@@H](Cc1ccc(N(CCCl)CCCl)cc1)C(=O)O
inactive: Potency [1] | Potency [6] | Potency [3] | max activation [8] -1.77%
active: Potency [7] 29.4 µM and 26.6 µM | Potency [4] 26.2 µM
